# Results published in PubChem BioAssay (EPA / NIEHS).
# Where “and” joins values, the source holds several entries; their conditions need not be identical. Equal entries are not always repeated. Some compounds were tested as several samples or in several runs, with calls that do not always agree. Calls of active or inactive are those of the source. The calls were made as follows: active = hit-call score of the fitted dose curve at least 0.9, where 1 is the maximum; inactive = score below 0.9.
# Experiments:
# [1] = read-out: Interleukin-6 (IL6), IL6 (gene 3569); assay: BSK_CASM3C_IL6: BioMAP Diversity Plus: CASM3C Assay for Interleukin-6 (IL6) Biomarker Activity for (AID 2283040); conditions: primary human coronary artery smooth muscle cells; actives raise or lower the signal
# [2] = read-out: Tissue plasminogen activator (tPA), PLAT (gene 5327); assay: BSK_BE3C_tPA: BioMAP Diversity Plus: BE3C Assay for Tissue plasminogen activator (tPA) Biomarker Activity (AID 2283041); conditions: primary human bronchial epithelial cells; actives raise or lower the signal;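 as to outcome: tPA level quantified by ELISA one day after compound addition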
# In short: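 Bidirectional curve fitting relative to DMSO defined activity, with tPA detected by ELISA in chemically treated human bronchial epithelial primary cells at 24 hours.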
# [3] = read-out: Interleukin-8 (IL8), CXCL8 (gene 3576); assay: BSK_CASM3C_IL8: BioMAP Diversity Plus: CASM3C Assay for Interleukin-8 (IL8) Biomarker Activity (AID 2283042); conditions: primary human coronary artery smooth muscle cells; actives raise or lower the signal;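 also: IL-8 protein level quantified by ELISA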
# [4] = read-out: Human Leukocyte Antigen - DR isotype (HLADR), HLA-DRA (gene 3122); assay: BSK_CASM3C_HLADR: BioMAP Diversity Plus: CASM3C Assay for Human Leukocyte Antigen - DR isotype (HLADR) Biomarker Activity (AID 2283043); conditions: primary human coronary artery smooth muscle cells; actives raise or lower the signal;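 also: cell-surface HLA-DR protein level quantified by ELISA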
# [5] = read-out: Macrophage colony-stimulating factor (MCSF), CSF1 (gene 1435); assay: BSK_CASM3C_MCSF: BioMAP Diversity Plus: CASM3C Assay for Macrophage colony-stimulating factor (MCSF) Biomarker Activity (AID 2283044); conditions: primary human coronary artery smooth muscle cells; actives raise or lower the signal;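 also: M-CSF protein amount quantified by ELISA after 24 h exposure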
# [6] = read-out: Low-density lipoprotein receptor (LDLR), LDLR (gene 3949); assay: BSK_CASM3C_LDLR: BioMAP Diversity Plus: CASM3C Assay for Low-density lipoprotein receptor (LDLR) Biomarker Activity (AID 2283045); conditions: primary human coronary artery smooth muscle cells; actives raise or lower the signal;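 also: LDLR protein level on the cell surface quantified by ELISA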
# [7] = read-out: Monocyte Chemoattractant Protein-1 (MCP1), CCL2 (gene 6347); assay: BSK_CASM3C_MCP1: BioMAP Diversity Plus: CASM3C Assay for Monocyte Chemoattractant Protein-1 (MCP1) Biomarker Activity (AID 2283046); conditions: primary human coronary artery smooth muscle cells; actives raise or lower the signal;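 also: MCP-1 level quantified by ELISA 24 h after dosing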
# [8] = BSK_CASM3C_Proliferation: Cell Proliferation Assessment in the BioMAP Diversity Plus: CASM3C Assay (AID 2283047); conditions: primary human coronary artery smooth muscle cells;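 also: sulforhodamine B total protein stain as relative cell number at 560 nm; sub-confluent cells exposed 48 h before staining; fitted both ways against DMSO so gain or loss of cell number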
# [9] = read-out: Monokine induced gamma interferon (MIG), CXCL9 (gene 4283); assay: BSK_CASM3C_MIG: BioMAP Diversity Plus: CASM3C Assay for Monokine induced gamma interferon (MIG) Biomarker Activity (AID 2283048); conditions: primary human coronary artery smooth muscle cells; actives raise or lower the signal;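 also: MIG protein level measured by ELISA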
# [10] = read-out: serum amyloid A (SAA), SAA1 (gene 6288); assay: BSK_CASM3C_SAA: BioMAP Diversity Plus: CASM3C Assay for serum amyloid A (SAA) Biomarker Activity (AID 2283049); conditions: primary human coronary artery smooth muscle cells; actives raise or lower the signal;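 also: SAA protein level quantified by ELISA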
# [11] = BSK_CASM3C_SRB: Viability Assessment in the BioMAP Diversity Plus: CASM3C Assay (AID 2283050); conditions: primary human coronary artery smooth muscle cells;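 also: total protein by SRB staining as cytotoxicity measure in parallel cultures; cells exposed to compound for 24 h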
# [12] = read-out: Thrombomodulin, THBD (gene 7056); assay: BSK_CASM3C_Thrombomodulin: BioMAP Diversity Plus: CASM3C Assay for Thrombomodulin Biomarker Activity (AID 2283051); conditions: primary human coronary artery smooth muscle cells; actives raise or lower the signal;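 also: thrombomodulin protein level measured by ELISA 24 h after dosing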
# [13] = read-out: Tissue Factor, F3 (gene 2152); assay: BSK_CASM3C_TissueFactor: BioMAP Diversity Plus: CASM3C Assay for Tissue Factor Biomarker Activity (AID 2283052); conditions: primary human coronary artery smooth muscle cells; actives raise or lower the signal;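 also: cell surface tissue factor protein level read by ELISA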
# [14] = read-out: Interferon-gamma inducible Protein 10 (IP10), CXCL10 (gene 3627); assay: BSK_hDFCGF_IP10: BioMAP Diversity Plus: hDFCGF Assay for Interferon-gamma inducible Protein 10 (IP10) Biomarker Activity (AID 2283053); conditions: primary human foreskin fibroblasts; actives raise or lower the signal
# In short: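 IP-10 levels, quantified by ELISA, are taken from human foreskin fibroblast cultures 24 h after chemical treatment, with DMSO serving as negative control and baseline for bidirectional analysis.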
# [15] = read-out: Urokinase-type plasminogen activator receptor (uPAR), PLAUR (gene 5329); assay: BSK_CASM3C_uPAR: BioMAP Diversity Plus: CASM3C Assay for Urokinase-type plasminogen activator receptor (uPAR) Biomarker Activity (AID 2283054); conditions: primary human coronary artery smooth muscle cells; actives raise or lower the signal;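 also: cell-surface uPAR protein level quantified by ELISA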
# [16] = read-out: Vascular cell adhesion molecule 1 (VCAM1), VCAM1 (gene 7412); assay: BSK_CASM3C_VCAM1: BioMAP Diversity Plus: CASM3C Assay for Vascular cell adhesion molecule 1 (VCAM1) Biomarker Activity (AID 2283055); conditions: primary human coronary artery smooth muscle cells; actives raise or lower the signal;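 also: VCAM-1 protein level quantified by ELISA on the cells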
# [17] = read-out: Collagen III, COL3A1 (gene 1281); assay: BSK_hDFCGF_CollagenIII: BioMAP Diversity Plus: hDFCGF Assay for Collagen III Biomarker Activity (AID 2283056); conditions: primary human foreskin fibroblasts; actives raise or lower the signal
# In short: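 hDFCGF primary human dermal fibroblasts; 24 h chemical exposure; collagen III by ELISA; bidirectional curve fit vs DMSO baseline (gain or loss of signal).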
# [18] = read-out: Epidermal growth factor receptor (EGFR), EGFR (gene 1956); assay: BSK_hDFCGF_EGFR: BioMAP Diversity Plus: hDFCGF Assay for Epidermal growth factor receptor (EGFR) Biomarker Activity (AID 2283057); conditions: primary human foreskin fibroblasts; actives raise or lower the signal
# In short: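 Measured by ELISA: EGFR levels on primary human foreskin fibroblasts 24 h after chemical treatment, analysed relative to DMSO with bidirectional fitting.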
# [19] = read-out: Interleukin-8 (IL8), CXCL8 (gene 3576); assay: BSK_hDFCGF_IL8: BioMAP Diversity Plus: hDFCGF Assay for Interleukin-8 (IL8) Biomarker Activity (AID 2283058); conditions: primary human foreskin fibroblasts; actives raise or lower the signal
# In short: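 ELISA read-out of IL-8 from primary human foreskin fibroblast cultures taken 24 h after dosing; values are bidirectional fits relative to DMSO vehicle.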
# [20] = BSK_hDFCGF_Proliferation: Cell Proliferation Assessment in the BioMAP Diversity Plus: hDFCGF Assay (AID 2283059); conditions: primary human foreskin fibroblasts;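 also: curves fitted for both rise and fall of signal versus DMSO baseline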
# In short: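 Sub-confluent human foreskin fibroblast cultures receive test chemical […]. Relative cell number is quantified by sulforhodamine B staining (0.1%, after 10% TCA fixation) at 560 nm, with bidirectional fitting referenced to DMSO.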
compound,measurement,setting,value
C=CC(=O)OCC(F)(F)C(F)(F)C(F)(F)C(F)(F)COC(=O)C=C,AC50,[1],7.96 µM (active)
same,outcome,[1],inactive
same,AC50,[2],8.82 µM (active)
same,outcome,[2],inactive
same,outcome,[3],inactive
same,AC50,[4],17.8 µM (active)
same,outcome,[4],inactive
same,AC50,[5],34.9 µM (active) and 30 µM (active)
same,AC50,[6],12.2 µM (active)
same,outcome,[6],inactive
same,AC50,[7],45.8 µM (active) and 44 µM (active)
same,AC50,[8],18.9 µM (active) and 31.4 µM (active)
same,AC50,[9],28.6 µM (active) and 31 µM (active)
same,AC50,[10],22.9 µM (active) and 16.1 µM (active)
same,AC50,[11],43 µM (active) and 43.7 µM (active)
same,outcome,[12],inactive
same,AC50,[13],52.7 µM (active) and 47.5 µM (active)
same,AC50,[14],8.28 µM (active) and 8.38 µM (active)
same,AC50,[15],48.9 µM (active) and 50 µM (active)
same,AC50,[16],17.7 µM (active) and 19.7 µM (active)
same,outcome,[17],inactive
same,AC50,[18],30 µM (active)
same,outcome,[18],inactive
same,AC50,[19],11.5 µM (active) and 14.4 µM (active)
same,AC50,[20],2.13 µM (active) and 1.2 µM (active)
C=CC(F)(F)C(F)(F)C(F)(F)C(F)(F)C(F)(F)C(F)(F)C(F)(F)C(F)(F)C=C,outcome,[1],inactive
same,outcome,[2],inactive
same,outcome,[3],inactive
same,outcome,[4],inactive
same,outcome,[5],inactive
same,outcome,[6],inactive
same,outcome,[7],inactive
same,outcome,[8],inactive
same,outcome,[9],inactive
same,outcome,[10],inactive
same,outcome,[11],inactive
same,outcome,[12],inactive
same,outcome,[13],inactive
same,outcome,[14],inactive
same,outcome,[15],inactive
same,outcome,[16],inactive
same,outcome,[17],inactive
same,outcome,[18],inactive
same,outcome,[19],inactive
same,outcome,[20],inactive
FC(F)(F)C(F)(F)C(F)(F)C(F)(F)CCI,outcome,[1],inactive
same,outcome,[2],inactive
same,outcome,[3],inactive
same,outcome,[4],inactive
same,outcome,[5],inactive
same,outcome,[6],inactive
same,outcome,[7],inactive
same,outcome,[8],inactive
same,AC50,[9],18.7 µM (active)
same,outcome,[9],inactive
same,outcome,[10],inactive
same,outcome,[11],inactive
same,outcome,[12],inactive
same,outcome,[13],inactive
same,outcome,[14],inactive
same,outcome,[15],inactive
same,outcome,[16],inactive
same,outcome,[17],inactive
same,outcome,[18],inactive
same,outcome,[19],inactive
same,outcome,[20],inactive
CC(CCl)OP(=O)(OC(C)CCl)OC(C)CCl (stereo unspecified),outcome,[1],inactive
same,outcome,[2],inactive
same,outcome,[3],inactive
same,outcome,[4],inactive
same,AC50,[5],39.8 nM (active)
same,outcome,[6],inactive
same,AC50,[7],19.1 nM (active)
same,outcome,[8],inactive
same,outcome,[9],inactive
same,outcome,[10],inactive
same,outcome,[11],inactive
same,outcome,[12],inactive
same,outcome,[13],inactive
same,outcome,[14],inactive
same,outcome,[15],inactive
same,outcome,[16],inactive
same,outcome,[17],inactive
same,outcome,[18],inactive
same,outcome,[19],inactive
same,outcome,[20],inactive
C=CC(=O)OCC(F)(F)C(F)(F)C(F)(F)C(F)(F)C(F)(F)C(F)(F)C(F)(F)F,outcome,[1],inactive
same,outcome,[2],inactive
same,outcome,[3],inactive
same,outcome,[4],inactive
same,outcome,[5],inactive
same,outcome,[6],inactive
same,outcome,[7],inactive
same,outcome,[8],inactive
same,outcome,[9],inactive
same,outcome,[10],inactive
same,outcome,[11],inactive
same,outcome,[12],inactive
same,outcome,[13],inactive
same,outcome,[14],inactive
same,outcome,[15],inactive
same,outcome,[16],inactive
same,outcome,[17],inactive
same,outcome,[18],inactive
same,outcome,[19],inactive
same,AC50,[20],17.5 µM (active) and 46.3 µM (active)
FC(F)(F)C(F)(F)C(F)(F)C(F)(F)C(F)(F)CCI,outcome,[1],inactive
same,outcome,[2],inactive
same,outcome,[3],inactive
same,outcome,[4],inactive
same,outcome,[5],inactive
same,outcome,[6],inactive
same,outcome,[7],inactive
same,AC50,[8],7.99 µM (active) and 30 µM (active)
same,outcome,[9],inactive
same,outcome,[10],inactive
same,outcome,[11],inactive
same,outcome,[12],inactive
same,outcome,[13],inactive
same,AC50,[14],22.2 µM (active)
same,outcome,[14],inactive
same,outcome,[15],inactive
same,outcome,[16],inactive
same,outcome,[17],inactive
same,outcome,[18],inactive
same,outcome,[19],inactive
same,AC50,[20],32.1 µM (active) and 31.2 µM (active)
O=C(O)C(F)(F)C(F)(F)C(F)F,outcome,[1],inactive
same,outcome,[2],inactive
same,outcome,[3],inactive
same,outcome,[4],inactive
same,outcome,[5],inactive
same,outcome,[6],inactive
same,outcome,[7],inactive
same,outcome,[8],inactive
same,outcome,[9],inactive
same,AC50,[10],5.48 µM (active)
same,outcome,[10],inactive
same,outcome,[11],inactive
same,outcome,[12],inactive
same,outcome,[13],inactive
same,outcome,[14],inactive
same,outcome,[15],inactive
same,outcome,[16],inactive
same,outcome,[17],inactive
same,outcome,[18],inactive
same,outcome,[19],inactive
same,outcome,[20],inactive
CCN(CC)c1ccc2c(C)cc(=O)oc2c1,outcome,[1],inactive
same,outcome,[2],inactive
same,outcome,[3],inactive
same,outcome,[4],inactive
same,outcome,[5],inactive
same,AC50,[6],31.3 µM (active)
same,outcome,[7],inactive
same,outcome,[8],inactive
same,outcome,[9],inactive
same,outcome,[10],inactive
same,outcome,[11],inactive
same,outcome,[12],inactive
same,outcome,[13],inactive
same,outcome,[14],inactive
same,outcome,[15],inactive
same,outcome,[16],inactive
same,outcome,[17],inactive
same,outcome,[18],inactive
same,outcome,[19],inactive
same,AC50,[20],24 µM (active)
O=C(O)C(F)(F)C(F)(F)C(F)(F)C(F)(F)C(F)(F)C(F)(F)C(F)(F)C(F)(F)C(F)(F)C(F)(F)C(F)(F)C(F)(F)C(F)(F)F,outcome,[1],inactive
same,outcome,[2],inactive
same,outcome,[3],inactive
same,outcome,[4],inactive
same,outcome,[5],inactive
same,outcome,[6],inactive
same,AC50,[7],33.9 nM (active)
same,outcome,[7],inactive
same,outcome,[8],inactive
same,outcome,[9],inactive
same,outcome,[10],inactive
same,outcome,[11],inactive
same,outcome,[12],inactive
same,outcome,[13],inactive
same,AC50,[14],5.35 µM (active)
same,outcome,[14],inactive
same,outcome,[15],inactive
same,outcome,[16],inactive
same,AC50,[17],0.641 µM (active)
same,outcome,[17],inactive
same,outcome,[18],inactive
same,outcome,[19],inactive
same,outcome,[20],inactive
C=CC/C=C/C/C=C/C/C=C/C,outcome,[1],inactive
same,outcome,[2],inactive
same,outcome,[3],inactive
same,outcome,[4],inactive
same,outcome,[5],inactive
same,outcome,[6],inactive
same,outcome,[7],inactive
same,AC50,[8],108 nM (active)
same,outcome,[9],inactive
same,outcome,[10],inactive
same,outcome,[11],inactive
same,outcome,[12],inactive
same,outcome,[13],inactive
same,outcome,[14],inactive
same,outcome,[15],inactive
same,outcome,[16],inactive
same,outcome,[17],inactive
same,outcome,[18],inactive
same,outcome,[19],inactive
same,outcome,[20],inactive
